Experimental data published in PubChem BioAssay AID430 (Sanford-Burnham Center for Chemical Genomics, 2006).
About 1,100 (1.7%) of roughly 63,000 compounds were called active. This is one part of a sample in which actives are shown more often than they occur. Entries with a potency or affinity are not part of this list. Values without a mark were called inactive. Rule as the data show it: active = cytotoxicity above about 50%; inactive = the rest.

test: cytotoxicity in HPDE-C7 cells, cell-based, fluorescence, HTS (AID 430); details: HPDE-C7 pancreatic duct cells viability, at 10 µM, hits give high values;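 also: cells exposed to compound for 48 hours before viability readout; 0% = vehicle and 100% = reference cytotoxic drug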

Compound	cytotoxicity
O=S(=O)(c1ccc(Br)cc1)N1CCn2c(nc3ccccc32)C1	1.5%
Cc1ccc(C)c(S(=O)(=O)c2c(N)n(/N=C/c3ccco3)c3nc4ccccc4nc23)c1	33.6%
CC(=O)Nc1ccc(NC(=O)c2cccc(C(=O)OC(C)C)n2)cc1	-2.2%
CCOC(=O)c1ccc(N2CC(O)=C(c3nc4ccccc4c(=O)[nH]3)C2=N)cc1	38.3%
Cc1cc(N2CCN(c3ccccc3)CC2)n2c(n1)nc1ccccc12	-8.6%
O=C(NCc1cccnc1)C1CC(=O)N(c2ccc(Cl)cc2)C1 (stereo not drawn)	-7%
CC(C)C(=O)Nc1cccc(NC(=O)c2cccnc2)c1	-3.2%
CCCCCCc1cc2cc(-c3nnc(-c4ccccc4O)o3)c(=O)oc2cc1O	62.7% (active)
O=C(CSc1nc2ccccc2c(=O)n1Cc1ccco1)NCc1ccccc1	58.8% (active)
COc1ccc(NC2=NC3(CCCCC3)N=C(N)N2)cc1	4.1%
Cc1cccc(CN2CCN(C(c3ccccc3)c3ccc(Cl)cc3)CC2)c1 (stereo not drawn)	95.1% (active)
Cc1cc(C)nc(-n2nc(C)cc2NC(=O)CN2CCc3ccccc3C2)n1	19.1%
C(=C\c1ccccc1)/CSc1nnc(-c2ccccn2)n1Cc1ccco1	33.9%
COCCNC(=O)C(c1ccc(Cl)cc1)N(C(=O)CCC(=O)Nc1ccccn1)C1CCCC1 (stereo not drawn)	-1.7%
Cc1ccc2c(c1)c1c3n2CCN(C(=O)CN2CCN(C)CC2)C3CCC1 (stereo not drawn)	42.4%
Cc1nn(-c2nc3ccccc3s2)c(N)c1-c1ccccc1	6.1%
O=S(=O)(Nc1nc2ccccc2nc1NCc1ccco1)c1ccc(Cl)cc1	18.1%
CCc1c(C)nc2ncnn2c1NCCc1ccc(OC)cc1	64.9% (active)
COc1ccc(C(=O)CSC2=C(C#N)C3(CCCCC3)C(C#N)=C(N)N2)cc1	22.5%
Cc1cc(NC(=O)COC(=O)CSCc2ccc(Cl)c(Cl)c2)no1	-5.6%
COc1cccc(CNC(=O)c2cc3oc4ccccc4c3n2C)c1OC	53.5% (active)
Cc1ccc(OCC(=O)N2CCN(C(=O)Cc3ccccc3)CC2)cc1	-0.3%
CCN1CCN(c2nc(-c3cccnc3)nc3ccccc23)CC1	-27.8%
O=C(c1ccco1)N1CCN(C(=O)c2cccc3c2C(=O)N(C2CCCCC2)C3)CC1	-10%
COc1ccc(-n2nnnc2SCC(=O)c2cccc(OC)c2)cc1	6.3%

Compound	cytotoxicity
CN1Cc2c(N3CCOCC3)nc(SCc3ccccc3)c(C#N)c2CC1(C)C	51.3% (active)
O=C(O)CCC(=O)c1ccc2c(c1)OCCO2	0%
CCOc1ccccc1NC(=O)CN(c1ccc(OC)cc1)S(=O)(=O)c1c(C)noc1C	66.8% (active)
Cc1ccc(Cl)cc1N1CCN(Cc2nnnn2C2CCCCC2)CC1	-16%
O=C1Cc2ccccc2C(=O)N1CCc1ccccc1	-14.2%
CC(=O)C1=C(C)NC(SCC(=O)c2ccc(Cl)cc2)=C(C#N)C1c1ccco1 (stereo not drawn)	57.9% (active)
CCN1CCN(Cc2cc(=O)oc3cc(C)cc(C)c23)CC1	2.1%
Cn1c(=O)c2c(-c3ccccc3)n(CCCN3CCOCC3)cc2n(C)c1=O	-14%
O=C(Nc1ccc2c(c1)OCCO2)C1CCN(S(=O)(=O)c2ccc(Br)s2)CC1	6.5%
COc1cccc(C2(O)CCN(C(=O)C3CCC3)CC2)c1	-6.9%
COc1cc(-c2nnc(COc3ccc4ccccc4c3)o2)cc(OC)c1OC	34.6%
CCC(=O)Oc1ccc(-c2nc(-c3cccnc3)no2)cc1	-4.4%
O=C1CC(N2CCN(c3nc4ccccc4s3)CC2)C(=O)N1Cc1cccs1 (stereo not drawn)	12.3%
CCOC(=O)Cn1nc(-c2ccc(Cl)cc2)cc1N	10.3%
OC(COCC1COc2ccccc2O1)CN1CCN(c2ccccn2)CC1 (stereo not drawn)	6.2%
CNc1sc(C(=O)c2cccs2)c(N)c1-c1nc2ccccc2s1	33.3%
CCCSc1nnc(NC(=O)Nc2ccc(F)cc2)s1	69.6% (active)
O=C(NC1CCCC1)C1CCCN1C(=O)Nc1ccccc1Cl (stereo not drawn)	-20.3%
CC1CCN(S(=O)(=O)c2ccc3c(c2)c(=O)c(C(=O)NC2CCCC2)cn3C)CC1	77% (active)
COc1ccc(-c2nc(N)ncc2-c2csc(C)n2)c(O)c1	-25%
COc1ccccc1C(=O)N1CCN(c2cccc(C(F)(F)F)c2)CC1	60.8% (active)
COc1cc(NC(=O)c2cnn3c(C)cc(C)nc23)c(OC)cc1Cl	12.9%
Cc1ccc(-n2ncc3c(=O)n(Cc4ccccn4)cnc32)cc1C	8.3%
CCOC(=O)c1ccc(NC(=O)N2CCc3ccccc32)cc1	5.4%
O=C(NCCc1cccc(Cl)c1)c1cccnc1	-6%

Compound	cytotoxicity
CCOc1ccc(C(=O)N2CCN(c3ccccc3)CC2)cc1OCC	-51.5%
COCCn1c(C)cc(C(=O)COC(=O)CCc2ccc(S(=O)(=O)N3CCOCC3)cc2)c1C	-9.3%
Cc1cccc(N2CCN(C(=O)c3ccc(N4CCCC4=O)cc3)CC2C)c1 (stereo not drawn)	-1.7%
CC(C)COc1cccc(C(=O)Nc2ccc(S(=O)(=O)N3CCOCC3)cc2)c1	16.1%
COc1cccc(C(=O)/C=C/Nc2cc(C)ccc2O)c1	65.2% (active)
O=C(Nc1ccc(-c2noc(CCc3ccccc3)n2)cc1)c1ccco1	6.6%
Cc1nc2c(o1)CCc1ccccc1C2N1CCN(C)CC1 (stereo not drawn)	-16.4%
Cc1ccccc1OCC(=O)Nc1ccc(N2CCN(S(C)(=O)=O)CC2)cc1	-2%
CCCOC(=O)CSC1=C(C#N)C(c2ccccc2OCC)C(C#N)C(=O)N1 (stereo not drawn)	5.1%
CCOC(=O)c1[nH]nc(C(=O)c2ccc(Br)cc2)c1O	-10.7%
CCCCS(=O)(=O)/C=C\C1C2C=CC(C2)C1S(=O)(=O)CCCC (stereo not drawn)	-10.1%
CCOc1ccc(C(=O)NCC2CCCO2)cc1 (stereo not drawn)	1.4%
CCOC(=O)C1CCCN(C2CC(=O)N(c3ccc(C)c(C)c3)C2=O)C1 (stereo not drawn)	-3.2%
CN(CCC#N)S(=O)(=O)c1ccc2c(c1)c(=O)n(C)c(=O)n2C	-12.5%
CCCSc1nnc2n(Cc3ccccc3)c(=O)c3c4c(sc3n12)CCC4	52.7% (active)
COc1ccc(OC)c(C2=Nn3c(nnc3-c3cc(OC)c(OC)c(OC)c3)SC2)c1	4.4%
O=C(NCCCNC(=O)c1ccccn1)c1ccccn1	15.3%
C/C(NCCN1CCOCC1)=C(\C#N)C(N)=O	-5.5%
COC(=O)c1cc(OC)c(OC)cc1-n1cnc2cc(OC)c(OC)cc2c1=O	-9.2%
COc1ccc(OC)c(NC(=O)c2cc(-c3ccc(C)cc3O)n[nH]2)c1	-13.3%
CCCCOc1ccc(S(=O)(=O)Nc2cccnc2)cc1	-5.2%
c1ccc(OCc2nn3c(Cn4nnc5ccccc54)nnc3s2)cc1	-15.5%
Cc1cc(C)n(S(=O)(=O)c2ccc3ccccc3c2)n1	28.5%
Nc1nc(-c2ccccc2Br)cs1	11.7%
COc1cccc(C2=NOC(C(=O)NCc3ccco3)C2)c1 (stereo not drawn)	40.7%

Compound	cytotoxicity
CCOC(=O)Cn1nnc(-c2ccc(OCC(C)C)cc2)n1	-9.5%
Cc1ccc(C(=O)Nc2ccccc2N2CCN(C(=O)C(C)C)CC2)cc1C	-15%
CN(C)/C=C1\N=C(c2ccc3c(c2)OCO3)OC1=O	-1.7%
COc1ccc(-c2nc(-c3cccs3)c(-c3cccs3)[nH]2)cc1O	71.6% (active)
CCOC(=O)c1cccc(C(=O)OCC)n1	-1%
CCOC(=O)c1c(C)oc2c1c(C(c1cccnc1)N1CCN(C)CC1)c(O)c1ccccc12 (stereo not drawn)	112% (active)
Cc1cc(NS(=O)(=O)c2ccc(NC(=O)c3ccoc3C)cc2)nc(C)n1	2.9%
Cc1ccccc1CN1C(=O)C2(OCCCO2)c2ccccc21	-4%
Nc1nc(C(=O)N2CCOCC2)nn1S(=O)(=O)c1ccc(Cl)cc1	2.7%
O=C(CSc1n[nH]c(-c2ccccc2)n1)c1ccc(O)c(O)c1	-0.1%
CCOc1c(OC)cccc1C1CC(=O)Nc2cc3c(cc21)OCCO3 (stereo not drawn)	13.7%
CCC1CCCCN1C(=O)Cn1c(=O)n(CCC(=O)NCc2ccco2)c(=O)c2sccc21 (stereo not drawn)	-4.6%
CCCCC(=O)c1c(O)c2ccccc2oc1=O	9.3%
O=C(Nc1ccc(Oc2ccc(S(=O)(=O)N3CCOCC3)cn2)cc1)c1ccco1	2.4%
Cc1csc(NC(=O)c2c(O)c3cccc4c3n(c2=O)CCC4)n1	-11.1%
COc1ccc(OC)c(NC(=O)CSC2=C(C#N)C(c3ccco3)C3=C(CCCC3=O)N2)c1 (stereo not drawn)	-1.5%
Cn1c(N2CCC(C(N)=O)CC2)nc2c1c(=O)n(Cc1ccc(Br)cc1)c(=O)n2C	28.6%
CCc1ccccc1N(CC(=O)N1CCN(c2ccccc2)CC1)S(C)(=O)=O	-3%
CC(C(=O)N1CCN(c2ccccc2)CC1)N1C(=O)C2CC=CCC2C1=O (stereo not drawn)	-2.6%
N#CC1=C(N)NC(SCC(=O)Nc2ccccc2)=C(C#N)C12CCCC2	1.6%
COc1ccc(C)cc1NC(=O)c1nnn(Cc2cc(C)ccc2C)c1N	7.5%
FC(F)(F)c1cc(-c2ccco2)nc(NCc2ccccc2)n1	9.1%
COc1ccccc1-c1nnc2n1N=C(c1ccc(O)c(O)c1)CS2	60.1% (active)
